Compounds with a hit are over-represented: about 2.5% of the library has one in this group of screens.
Cruzain Triton: qHTS Assay for Promiscuous and Specific Inhibitors of Cruzain (with detergent). purified cruzain, Z-FR-AMC fluorescence, 0.01% Triton. Potency, µM, inactives show max response, negative = inhibition, actives largely listed as inhibitors. 200,000 tested, 0.43% active. AID 1478, 2009;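 further: plate controls were neutral wells for no effect and buffer without enzyme for full effect; nearly all actives have a fitted effect of over 40% in size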
Target sequence (P25779 123-467 limits assumed): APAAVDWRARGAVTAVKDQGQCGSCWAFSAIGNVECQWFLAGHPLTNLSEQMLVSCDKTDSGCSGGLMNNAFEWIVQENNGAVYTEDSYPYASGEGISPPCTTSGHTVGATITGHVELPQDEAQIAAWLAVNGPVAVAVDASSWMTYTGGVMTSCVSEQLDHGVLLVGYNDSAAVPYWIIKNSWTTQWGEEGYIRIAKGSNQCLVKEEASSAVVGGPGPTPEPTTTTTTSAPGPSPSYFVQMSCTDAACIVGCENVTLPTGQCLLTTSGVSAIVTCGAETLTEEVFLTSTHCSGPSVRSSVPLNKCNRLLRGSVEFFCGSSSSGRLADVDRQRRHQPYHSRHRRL
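Detergent-containing arm of a paired screen for aggregation-based inhibition: 0.01% Triton X-100 present. Cruzain at 1.5 nM cleaved 2 uM Z-FR-AMC at pH 5.5 with 5 mM DTT; AMC fluorescence gain over 60 s measured activity.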
Cruzain inh noDet: qHTS Assay for Promiscuous and Specific Inhibitors of Cruzain (without detergent); Cruzipain (Trypanosoma cruzi), P25779; purified cruzain, Z-FR-AMC fluorescence, no detergent; Potency, µM, inactives show max response, negative = inhibition, actives largely listed as inhibitors; 200,000 tested, 2.3% active; AID 1476, 2009;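 further: plate controls were enzyme without inhibitor for no effect and buffer without enzyme for full effect; nearly all actives have a fitted effect of over 40% in size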
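Detergent-free condition (0.00005% Triton X-100) in acetate buffer pH 5.5 with DTT. 1.5 nM enzyme and compound were pre-mixed 15 min, then 2 uM Z-FR-AMC substrate added; reaction progress from fluorescence change between first and third reads (60 s).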
Numbers without * were called inactive; ? = inconclusive; ! = not confirmed by another sample. The call rests on the fitted dose curve; in most records, active means well fitted curve in the direction sought with a large enough effect; inconclusive means small, poorly fitted or top-dose-only effect, or another doubt; inactive means no such curve, though single readings can be large; an effect the other way counts as inactive or inconclusive. Potency means the concentration at half of the fitted maximal effect.

SMILES | Cruzain Triton | Cruzain inh noDet
Cc1ccc(C)c(CN2C(=O)c3ccccc3S(=O)(=O)c3ccc(C(=O)NCCc4ccc(Cl)cc4)cc32)c1 | 5% | 10µM*
O=C(NCc1ccc2c(c1)OCO2)C1CCN(c2ccc(S(=O)(=O)N3CCCC3)cc2)CC1 | -1% | 25µM*
Cc1ccc(Cn2ccc(NC(=O)c3cc(-c4ccccc4)on3)n2)cc1 | -4% | 3%
COc1ccc(-c2nn(-c3ccccc3)cc2/C=N/NS(=O)(=O)c2ccccc2)cc1 | -1% | ?
COc1ccc(-n2nc3cc(C)c(NC(=S)NC(=O)c4ccccc4C)cc3n2)cc1 | -3% | 13µM*
CN(Cc1ccccc1)C(=O)CSc1nc2ccsc2c(=O)n1-c1ccc(F)cc1 | 1% | 7%
COc1ccc(S(=O)(=O)c2c(Nc3ccc(C)cc3)sc(C(=O)c3ccc4c(c3)OCO4)c2N)cc1 | -2% | 3.2µM*
O=C(NC1CCCC1)c1ccc2c(c1)N(Cc1ccccc1)C(=O)c1ccccc1S2 | 1% | ?
Cc1ccc2nc(N3CCN(c4ccccc4)CC3)c3nnnn3c2c1 | 0% | -2%
N#Cc1cnn2cc(-c3ncc(C(F)(F)F)cc3Cl)cnc12 | 1% | 1%
CCOC(=O)c1cc2c(=O)n3ccccc3nc2n(CCCOC)c1=NC(C)=O | 32µM* | ?
CCOc1ccc(CCNC(=O)C2CCC(CNS(=O)(=O)c3ccc(Cl)cc3)CC2)cc1OCC (centres undefined) | 0% | 7%
Cc1ccccc1CN1CCc2nc(N3CCN(c4ncccn4)CC3)ncc2C1 | -4% | 4%
COc1ccc(OC)c(Nc2sc(C(=O)c3ccccc3)c(N)c2S(=O)(=O)c2ccccc2)c1 | -2% | 7.9µM*
O=S(=O)(c1cccc(-c2nnc(SCc3ccc(Cl)cc3)o2)c1)N1CCCCC1 | -1% | -23%
Cc1ccc(C(=O)NCC(=O)OCC(=O)Nc2ccccc2[N+](=O)[O-])cc1 | 11µM* | 7.9µM*
O=C(CSc1ccccc1)Nc1ccc(N2CCN(c3ccccc3)CC2)c(F)c1 | 9% | 13µM*
N#Cc1c(NC(=S)NC(=O)c2ccccc2)sc2c1CCC2 | -7% | -7%
CCNC(=O)CN1C(=O)NC2(CCCCCC2)C1=O | 5% | 5%
CC1CCN(C(=O)N2c3ccccc3Sc3ccccc32)CC1 | -3% | -11%
Cc1ccc(CSCc2ccc(C(=O)NCCc3ccc(Cl)cc3)o2)cc1 | -1% | -6%
CC(=O)c1ccc2c(c1)Nc1ccccc1S2 | 1% | 25µM*
COC(=O)c1c(NC(=O)CS(=O)(=O)c2ccc(C)cc2)sc2c1CCCC2 | -8% | ?
O=C(Nc1nc(-c2ccccc2)cs1)C1c2ccccc2Oc2ccccc21 | 5% | 20µM*
Cc1sc(NC(=S)NC(=O)c2cccs2)nc1-c1ccc(C(C)C)cc1 | 0% | 10µM*
SMILES | Cruzain Triton | Cruzain inh noDet
Cc1cc(C)cc(Nc2sc(C(=O)c3ccccc3)c(N)c2S(=O)(=O)c2ccccc2)c1 | 0% | 10µM*
CCC(C)NC(=O)C1CCN(C(=O)c2ccc(-n3ccc4ccccc43)s2)CC1 (centres undefined) | -2% | 17%
COc1cc(-c2ccc(N=Nc3ccc4c(S(=O)(=O)O)cc(S(=O)(=O)O)c(N)c4c3O)c(OC)c2)ccc1N=Nc1ccc2c(S(=O)(=O)O)cc(S(=O)(=O)O)c(N)c2c1O | 25µM*! | ?
CC1=Nn2c(nnc2-c2cc(-c3ccccc3)n[nH]2)SC1 | 0% | 6%
Cc1c(C(=O)OCc2nc3scc(-c4ccccc4)c3c(=O)[nH]2)cccc1[N+](=O)[O-] | -5% | ?
Cc1cccc(C)c1N=C1NN=C(c2ccccc2F)CS1 | -6% | ?
CN1CCc2nc(NC(=O)c3cccc(S(=O)(=O)N4CCc5ccccc54)c3)sc2C1 | -5% | 16µM*
O=C(CSc1nc2ccccc2o1)N1c2ccccc2Sc2ccccc21 | -2% | ?
CC(C)N(C(=O)COC(=O)CNC(=O)c1ccc(Br)cc1)c1ccccc1 | 16µM* | 16µM*
O=C(CSc1nc2c([nH]c3ccccc32)c(=O)n1-c1ccc(Cl)cc1)N1CCCCCC1 | 3% | 5%
COc1cccc(NC(=O)/C(C#N)=C\c2cn(Cc3ccc(Cl)cc3)c3ccccc23)c1 | -3% | 10µM*
COc1cccc(C(=O)Nc2ccc(C(=O)OCc3cc(=O)n4cc(C)sc4n3)cc2)c1 | 0% | -5%
Nc1c(C(=O)Nc2ccccc2Br)sc2nc(-c3cccs3)ccc12 | -8% | 20µM*
O=C(COc1ccccc1)Nc1nc2ccccc2[nH]1 | -4% | -14%
CC1CCCc2sc3nc(SCC(=O)c4ccc(Br)cc4)nc(N)c3c21 (centres undefined) | -3% | 10µM*
O=C(CSCc1nc2ccccc2[nH]1)Nc1ccc2ccccc2c1 | -22% | ?
COC(=O)c1scc(-c2ccc(C)cc2)c1S(=O)(=O)N1CCN(c2cccc(OC)c2)CC1 | -4% | ?
CCN(CCCNC(=O)CSc1cc(=O)n(CC)c2ccccc12)c1ccccc1 | -3% | ?
O=C(COC(=O)CNC(=O)c1ccccc1)Nc1cccc(Br)c1 | ? | -15%
